Here are results for 18 compounds from PubChem BioAssay (EPA / NIEHS).

Records with an inconclusive call do not appear. Activity calls are given as the source filed them. Rule for the calls: active = hit-call score of the fitted dose curve at least 0.9, where 1 is the maximum; inconclusive = response in the unintended direction; inactive = score below 0.9.

Sequence of human Retinoic Acid Receptor gamma (RARg), RARG (gene 5916) (P13631 whole entry, looked up): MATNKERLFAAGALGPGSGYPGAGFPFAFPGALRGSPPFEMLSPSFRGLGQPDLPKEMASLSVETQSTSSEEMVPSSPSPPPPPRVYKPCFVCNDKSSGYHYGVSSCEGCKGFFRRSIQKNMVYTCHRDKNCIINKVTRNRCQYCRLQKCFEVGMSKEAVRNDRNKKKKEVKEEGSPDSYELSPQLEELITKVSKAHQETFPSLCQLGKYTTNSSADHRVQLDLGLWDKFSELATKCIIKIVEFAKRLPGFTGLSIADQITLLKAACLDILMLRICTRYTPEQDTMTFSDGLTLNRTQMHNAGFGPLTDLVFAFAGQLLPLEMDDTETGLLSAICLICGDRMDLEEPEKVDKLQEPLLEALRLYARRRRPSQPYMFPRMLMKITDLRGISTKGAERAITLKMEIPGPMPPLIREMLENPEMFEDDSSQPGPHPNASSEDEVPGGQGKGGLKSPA

This experiment deals with human Retinoic Acid Receptor gamma (RARg), RARG (gene 5916) (UniProt P13631). Description: ATG_RARg_TRANS: Attagene TRANS-FACTORIAL HepG2 Assay for human Retinoic Acid Receptor gamma (RARg) (AID 2283009). The method, then:
ATG_TRANS is a cell-based, multiplexed-readout assay that uses HepG2, a human liver cell line, with measurements taken at 24 hours after chemical dosing in a 24-well plate.ATG_RARg_TRANS is one of 30 assay component(s) measured or calculated from the ATG_TRANS assay. It is designed to make measurements of mRNA induction, a form of inducible reporter, as detected with fluorescence intensity signals by Reverse transcription polymerase chain reaction (RT-PCR) and Capillary electrophoresis technology.Data from the assay component ATG_RARg_TRANS was analyzed into 1 assay endpoint. This assay endpoint, ATG_RARg_TRANS, was analyzed in the positive analysis fitting direction relative to DMSO as the negative control and baseline of activity. Using a type of inducible reporter, measures of mRNA for gain-of-signal activity can be used to understand the reporter gene at the transcription factor-level as they relate to the gene RARG. Furthermore, this assay endpoint can be referred to as a primary readout, because this assay has produced multiple assay endpoints where this one serves a reporter gene function. To generalize the intended target to other relatable targets, this assay endpoint is annotated to the nuclear receptor intended target family, where the subfamily is non-steroidal.
Human liver HepG2 cells are transiently transfected with multiple reporter transcription units (MRTUs) in 6-well plates using FuGene 6 reagent (Roche; 3 ml FuGene/1 mg DNA). The MRTU constructs are regulated by a cis-regulating element (promoter). […] A major difference between the CIS and TRANS system is that in CIS activities of endogenous TFs are measured, whereas the TRANS assay evaluates changes in activities of exogenous, chimeric NR-Gal4 proteins. […] At the end of 24 hour incubation, total RNA was isolated using TriZol reagent (Invitrogen). The isolated RNA is then reverse-transcribed using oligo(dT) primer and Mo-MLV reverse transcriptase (Invitrogen) with DNAse I (Ambion) treatment for 30 min. The one-tenth of the produced cDNA was amplified by PCR using Taq DNA polymerase (Invitrogen) and two reporter sequence-specific primers. The PCR products were fluorescently labeled by primer extension with 6-arboxyfluorescein (6-FAM) 5'-labeled reporter sequence-specific primer (2 min at 95 C, 20 s at 68 C and 10 min at 72 C) and these products were digested with 5U of HpaI (New England Biolabs) for 2h at 37 C. […] The raw capillary electrophoresis data was processed using Attagraph software (Attagene).
`Cc1ccc(-c2cc(C(F)(F)F)nn2-c2ccc(S(N)(=O)=O)cc2)cc1`: the compound was classed as inactive.
As to `CC(C)COC(=O)CCCCC(=O)OCC(C)C`, the result was inactive.
The same measure for `NC=O`: “inactive”; for `CC(C)c1cccc(C(C)C)c1NC(=O)NS(=O)(=O)c1cc(C(C)(C)O)co1`: “inactive”; for `O=C1OC(c2ccc(O)cc2)(c2ccc(O)cc2)c2ccccc21`: “inactive”.
Regarding `Nc1nc(=S)c2[nH]cnc2[nH]1`, the outcome was inactive.
The same measure for `O=C(N[C@@H](c1ccccc1)[C@@H]1CCCCN1)c1cccc(C(F)(F)F)c1Cl`: “inactive”.
Turning to `NC1CCCCC1`, the call was inactive.
The same measure for `CC(C)(O)c1ccc(CNC(=O)c2cccnc2Oc2ccc(F)cc2)cc1`: “inactive”; for `Cn1cnc2c1c(=O)[nH]c(=O)n2C`: “inactive”.
Next, `CCCC(=O)O`: “inactive”; `O=C(O)CN(CC(=O)O)CC(=O)O`: “inactive”.
For `N[C@@H](Cc1c[nH]c2ccccc12)C(=O)O`, the result was inactive.
The same measure for `Oc1ccc(O)cc1`: “inactive”; for `CCN(CC)CCOc1ccc(C(=C(Cl)c2ccccc2)c2ccccc2)cc1`: “inactive”; for `Oc1ccccc1O`: “inactive”.
As to `CC(COCC(C)OC(=O)c1ccccc1)OC(=O)c1ccccc1` (stereo not drawn), the result was inactive.
Next, `O=[Si]=O`: “inactive”.
